Source: PubChem (National Center for Advancing Translational Sciences (NCATS))
GAA glycogen – qHTS Assay for Inhibitors and Activators of Human alpha-Glucosidase Cleavage of Glycogen | actives 0.38% (n = 300,000) | recombinant GAA, glycogen substrate, Amplex Red glucose oxidase fluorescence | Lysosomal alpha-glucosidase (Homo sapiens), P10253 | AID 2100, 2009 | Potency, µM (top dose mostly 76.4 µM), for inactives: top-dose activity change, negative = inhibition, usual class: inhibitors;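 note: 0% = full enzyme reaction and -100% = no-enzyme basal signal; the screen sought inhibitors and activators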
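qHTS, 1536-well; enzyme 4 nM final; cpd up to 77 uM; substrate bovine liver glycogen 30 ug; 50 mM citrate/phosphate pH 5.0, 0.01% Tween-20; 37 C, 40 min; Amplex Red detection 45 min RT; Hill fit → AC50.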
GAA inh – qHTS Assay for Inhibitors of Human alpha-Glucosidase as a Potential Chaperone Treatment of Pompe Disease; Lysosomal alpha-glucosidase (Homo sapiens), P10253; purified human GAA, 4-MU-alpha-glucoside fluorescence; Potency, µM (series often up to 76.9 µM), for the others: at the top dose activity change, negative = inhibition, hits mostly inhibitors; actives 0.005% (n = 200,000);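 note: plate controls were uninhibited enzyme wells for no effect and no-enzyme background for full effect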
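Read-out is 4-methylumbelliferone fluorescence (Ex 365/Em 440 nm) after NaOH/glycine stop at pH 10. Enzyme 4 nM, substrate 400 uM, pH 5.0 citrate buffer, 20 min room temperature; AC50 from Hill-equation concentration-response.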
GALK inhibitor – qHTS Assay for Inhibitors of Human Galactokinase (GALK); AID 1868, 2009; P51570; Potency, µM (top dose mostly 57.5 µM), without a hit: at the highest dose activity change, negative = inhibition, hits mostly inhibitors; actives 0.007% (n = 270,000); Purified GALK, Kinase-Glo residual ATP luminescence
Target sequence (P51570 whole entry, looked up): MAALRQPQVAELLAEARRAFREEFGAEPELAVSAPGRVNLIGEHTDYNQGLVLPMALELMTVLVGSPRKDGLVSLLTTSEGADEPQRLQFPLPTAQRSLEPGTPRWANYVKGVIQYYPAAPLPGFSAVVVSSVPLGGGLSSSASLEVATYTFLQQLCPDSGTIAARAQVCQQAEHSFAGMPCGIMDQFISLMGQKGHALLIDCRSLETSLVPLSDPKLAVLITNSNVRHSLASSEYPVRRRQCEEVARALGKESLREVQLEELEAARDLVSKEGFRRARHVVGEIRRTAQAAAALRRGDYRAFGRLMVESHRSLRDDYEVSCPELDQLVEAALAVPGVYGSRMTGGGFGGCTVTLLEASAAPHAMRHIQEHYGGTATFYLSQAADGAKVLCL
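Human GALK (5 nM) with 35 uM ATP and 100 uM galactose in 20 mM HEPES pH 8.0, 5 mM MgCl2, 60 mM NaCl, 1 mM DTT, 0.01% BSA. After 1 h at room temperature, leftover ATP was read by Kinase-Glo Plus luminescence.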
PKM2 activator – qHTS Assay for Activators of Human Muscle isoform 2 Pyruvate Kinase; Potency, µM (doses to about 57.5 µM), for inactives: at the top dose activation, hits mostly activators; actives 0.34% (n = 260,000); AID 1631, 2009; purified PKM2, Kinase-Glo ATP luminescence, activation; response scale: 0% is enzyme alone, no compound; Pyruvate kinase PKM (Homo sapiens), P14618; note: nearly all actives have a fitted effect of over 55% in size
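ATP formation by purified human PK-M2, quantified via coupled luciferase luminescence after 1 h at room temperature with 0.1 mM ADP and 0.5 mM PEP final.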
aGlu spleen mod – qHTS Assay for Inhibitors and Activators of Human alpha-Glucosidase From Spleen Homogenate. Potency, µM (highest dose often 79.9 µM), without a hit: at the top dose activity change, negative = inhibition, usual class: inhibitors. actives 0.006% (n = 240,000). human spleen homogenate, 4-MU-alpha-glucoside fluorescence. Lysosomal alpha-glucosidase (Homo sapiens), P10253;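 note: 0% = enzyme with vehicle and -100% = no enzyme basal signal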
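Human spleen homogenate (1 ug) incubated with compounds and 1 mM 4-methylumbelliferyl-alpha-D-glucopyranoside in pH 5.0 citrate/phosphate buffer, 37 C, 40 min. Stopped at pH 10; 4-MU fluorescence (Ex 365/Em 440 nm); AC50 by Hill fit.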
* hit, by the source's call; ? = inconclusive; · = no result given; [ ] = dose if it differs, or a comment. This is a sample that favours compounds with a hit; in the whole collection about 0.63% have one here. Calls come from the whole dose curve; as a rule, active = well fitted curve in the direction sought with a large enough effect; inconclusive = small, poorly fitted or top-dose-only effect, or another doubt; inactive = no such curve, though single readings can be large; an effect the other way counts as inactive or inconclusive. Unless noted, % is set by controls: 0 for no effect and ±100 for the full control effect; potency is the fitted concentration of half-maximal effect.

SMILES	GAA glycogen	GAA inh	GALK inhibitor	PKM2 activator	aGlu spleen mod
O=S(=O)(Nc1ccc(S(=O)(=O)Nc2ccccc2)cc1)c1ccccc1	-9.4%	-9.9%	-0.6%	?	-4.4%
COc1c(C(C)C)cc(NC(C)=O)cc1C(C)C	-16.3%	-0.5%	-3.9%	-2.1%	2.9%
C=CCn1c(SCC(C)=O)nc2scc(-c3ccco3)c2c1=O	-6.5%	·	-1.2%	·	·
CC1OC(OCC2OC(Oc3c(-c4ccc(O)c(O)c4)oc4cc(O)cc(O)c4c3=O)C(O)C(O)C2O)C(O)C(O)C1O (centres undefined)	·	·	·	·	-1.1%
Cc1oc(=O)c(NC(=O)c2ccccc2)cc1C(=O)c1ccccc1	-20.7%	9.2%	4.0%	27.6%	-1.8%
CS(=O)(=O)N1CCN(C(=O)c2ccc3c(c2)OCCO3)CC1	9.5%[76.3 µM]	·	1.2%	9.1%	·
Nc1nonc1N/N=C/c1c(O)ccc2ccccc12	9.92µM*	?	-2.9%	22.6%	-2.3%
O=C(O)c1ccccc1C(=O)NNc1ccc(F)cc1	28.2µM*	-8.9%	-5.1%	6.7%	2.3%
Cc1ccc(/C=C2/NC(=O)N(Cc3ccc(Br)cc3)C2=O)o1	-2.8%	0.2%	-0.4%	1.58µM*	3.1%
COc1ccc(O)c(-c2cc(-c3ccc(F)cc3)n[nH]2)c1	1.6%	·	-0.6%	·	·
CC(=O)Nc1sc(N/N=C/c2ccc(O)cc2)nc1-c1ccc(C)cc1	?	·	1.2%	17.8µM*	5.2%
COc1cccc2sc(NNC(=O)C3COc4ccccc4O3)nc12 (centres undefined)	-17.1%	-1.4%	0.3%	1.8%	-6.1%
CCOc1c(Br)cc(CNc2ccc(N3CCN(C(C)=O)CC3)cc2)cc1OC	31.6µM*	·	0.2%	19.2%	-1.3%
COc1ccc(NC(=O)Nc2sc(NS(=O)(=O)c3ccccc3)nc2C)cc1	-28.5%	4.1%	1.4%	·	-0.5%
O=C(COc1ccccc1Cl)N(Cc1ccco1)Cc1ccco1	-15.3%[76.3 µM]	·	·	·	·
O=C(NCc1cccs1)Nc1cccs1	3.95µM*	-2.6%	-0.9%	?	-4.6%
COc1cc(/C=C/c2cc(C(=O)O)c3ccccc3n2)cc(OC)c1O	14.1µM*	-4.7%	-0.9%	-4.1%	-14.0%
CCOC(=O)C1CCCN(c2nc3c(S(=O)(=O)c4ccc(C)c(C)c4)nnn3c3ccc(Cl)cc23)C1 (centres undefined)	-2.5%[76.3 µM]	·	·	·	·
N#C/C(=C\c1cccc(Cl)c1)C(=O)c1ccccc1	-0.2%	-6.1%	-15.3%	20µM*	-2.3%
Cc1ccc(/C=C2/NC(=O)N(Cc3ccccc3F)C2=O)o1	-15.9%	-5.1%	-0.1%	3.55µM*	2.1%
N#C/C(=C\c1ccc[nH]1)C(=O)c1ccccc1	-5.4%	-8.3%	0.6%	-20.0%	-1.9%
CCS(=O)(=O)Nc1ccc(C2=NN(C(=O)c3ccco3)C(c3ccc(C)cc3)C2)cc1 (centres undefined)	-8.3%	-16.1%	-1.2%	7.94µM*	-6.0%
N#C/C(=C\Nc1ccc(Cl)cn1)S(=O)(=O)c1ccccc1	-6.2%	-6.6%	-0.6%	15.8µM*	0.5%
CCOC(=O)/C(=N\Nc1cccc(C(F)(F)F)c1)N1CCOCC1	?	-4.2%	-2.0%	1.4%	-1.9%
CCOc1ccc(N(CC(=O)OC)S(=O)(=O)c2ccc3c(c2)n(C)c(=O)c(=O)n3C)cc1	6.2%	-2.9%	0.1%	1.4%	-0.7%
SMILES	GAA glycogen	GAA inh	GALK inhibitor	PKM2 activator	aGlu spleen mod
CC(=O)/C(=N/Nc1ccccc1C)N1CCOCC1	12.6µM*	-4.2%	0.4%	2.1%	-2.9%
Cc1ccc(CNc2ccc3c(c2)OCO3)cc1	-27.5%	5.4%	2.3%	19.3%	7.3%
O=C1CCCC2=C1C(c1ccco1)Nc1ccc3ccccc3c12 (centres undefined)	-9.0%	?	3.0%	7.0%	9.7%
NNC(=O)c1nn(-c2ccc(Cl)cc2)cc1O	28.2µM*	8.5%	·	?	-6.5%
COCCCNC(=O)c1oc2c(c1C)-c1nn(Cc3ccccc3Cl)cc1CC2	2.0%[76.3 µM]	·	·	·	·
Cc1ccc(NS(=O)(=O)c2ccc3c(c2)n(C)c(=O)n3C)cc1C	?	·	-3.6%	1.58µM*	·
N#C/C(=C\Nc1ccc(Cl)cn1)S(=O)(=O)c1ccccn1	6.5%	-6.9%	-0.2%	10µM*	6.6%
CC(C)c1cc(NC(=O)C(C)(C)C)cc(C(C)C)c1O	31.6µM*	-9.6%	4.3%	-3.8%	-3.4%
Clc1ccccc1Cn1nnc2c(N3CCCC3)ncnc21	-1.9%	-5.0%	1.1%	15.8µM*	-4.9%
COc1ccc(/C=C/C(=O)N2CCC(c3nc4ccccc4o3)CC2)cc1OC	-5.7%[76.3 µM]	·	·	·	·
COc1ccc(C2SCC(=O)N2CCc2ccc(OC)c(OC)c2)cc1 (centres undefined)	5.62µM*	1.2%	0.7%	-8.4%	6.8%
CC1CCC(NC(=O)C2(C)Cc3ccccc3C(=O)N2Cc2ccccc2Cl)CC1 (centres undefined)	-12.0%[76.3 µM]	·	·	·	·
COc1ccc(-c2cc(-c3cc(OC)ccc3O)[nH]n2)cc1	19.8µM*	-0.3%	-1.3%	-3.1%	3.1%
Cc1ccc(NC(=O)CN2C(=O)COc3ccc(S(=O)(=O)N4CCCCCC4)cc32)cc1Cl	-4.7%[76.3 µM]	·	·	·	·
O=c1oc2ccc(Br)cc2cc1S(=O)(=O)c1ccc(F)cc1	-5.2%	0.8%	-2.5%	2.82µM*	-5.4%
COCCCNC(=S)Nc1ccc(N2CCCCC2)cc1	14.1µM*	1.6%	7.0%	-2.6%	1.9%
Cc1cc(=O)oc2cc(NS(=O)(=O)c3ccc(F)cc3)ccc12	-10.5%	?	·	?	?
CCOC(=O)c1c(-c2ccco2)csc1NC(=O)CSc1nnc(N)s1	12.6%	0.5%	-2.8%	12.6µM*	-6.4%
Cc1ccc(S(=O)(=O)Nc2cc(C)c(O)c(S(=O)(=O)c3ccc(C)cc3)c2)cc1	11.2µM*	-10.3%	1.2%	4.8%	-3.0%
Cc1cc(O)c(C(C)C)cc1NS(=O)(=O)c1ccccc1	9.92µM*	-3.8%	0.2%	5.9%	-2.8%
O=S(=O)(NCCCO)c1ccc2c(c1)Cc1cc(S(=O)(=O)NCCCO)ccc1-2	-19.4%	?	-1.3%	12.6µM*	-11.5%
COC(=O)c1ccc(OC)c(Cn2c(=O)n(-c3cccc(Cl)c3)c(=O)c3c4c(sc32)CN(C(C)=O)CC4)c1	11.0%[76.3 µM]	·	·	·	·
CC[C@H](C)C(N)C(=O)O (some centres undefined)	·	·	·	·	6.4%
C(=N\Nc1ccc2ccccc2n1)/c1ccc2c(c1)OCCO2	-28.5%	?	2.8%	-13.8%	-1.5%
COc1ccc(C(=O)/C=C/C(=O)N(CC(=O)NC2CCCCC2)Cc2ccc(F)cc2)c(O)c1	-1.6%	-0.4%	2.9%	7.94µM*	0.6%
N#C/C(=C\c1ccc(N2CCOCC2)o1)c1ccccc1	?	-12.3%	4.7%	?	2.7%
